Jurkat NFkB inh: lowers PMA/ionomycin-induced NF-kB signal in Jurkat cells | inhibition, % at 4 µM | 330,000 tested, 0.53% active | PMA/ionomycin-induced NF-kB luciferase reporter, luminescence | AID 435003; in the data active means inhibition above about 50%
Gli-Sufu antag: Gli-Sufu pathway antagonism. AID 588413. Sufu-KO-LIGHT fibroblasts, Gli luciferase reporter luminescence. inhibition, % at 5 µM. 340,000 tested, 0.74% active;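 active means inhibition above about 55%, limit read from the data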;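 further: 0% = DMSO-treated cells and 100% = wells with medium but no cells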
697 NFkB inh: inhibitors of the PMA/ionomycin-induced NF-kB reporter in 697 B cells; 697 B-cell NF-kB luciferase reporter, 16 h; inhibition, % at 4 µM; 330,000 tested, 0.33% active; in the data active means inhibition above about 35%
aSyn UTR inh: MLPCN primary screen, SNCA 5' untranslated region; inhibition, % (tested at 7.5 µM); alpha-synuclein 5'UTR reporter, inhibitor activity; 300,000 tested, 0.82% active; in the data active means inhibition above about 60%;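 further: H4 neuroglioblastoma cells stably carrying SNCA 5'UTR luciferase fusion; 0% = DMSO wells and 100% = positive control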
KLF5 inh: inhibitors of KLF5 expression. inhibition, % at 5 µM. DLD-1 KLF5 promoter-luciferase reporter, luminescence. 290,000 tested, 0.23% active. AID 1700;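 active means inhibition above a per-plate limit of that plate's mean compound inhibition plus 3 SD, cut at about 60% in these data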;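 further: 0% = DMSO wells and 100% = LY294002 at 200 µM; higher means less KLF5 promoter-driven luciferase light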
Mdm2 MdmX PPI: human Mdm2/MdmX binding inhibition; inhibition, % at 8 µM; SaOS-2 split-luciferase Mdm2/MdmX complementation, luminescence; 330,000 tested, 3% active; O15151+Q00987;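 active means inhibition of at least 50% at 8 µM in the primary screen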
Mdm2-MdmX conf: confirmation of human Mdm2/MdmX interaction inhibitors | shares compounds with Mdm2 MdmX PPI | 10,000 tested, 55% active | inhibition, % at 8 µM | Mdm2-MdmX binding, luminescent assay; in the data active means inhibition above about 40%
FLuc counter: counter-screen for Mdm2/MdmX inhibitors: full-length luciferase; SaOS-2 full-length luciferase counterscreen, luminescence; inhibition, % at 8 µM; 6,200 tested, 77% active; shares compounds with Mdm2 MdmX PPI;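 active means mean inhibition at 8 µM reaching about 37%, which flags the compound as non-specific, limit read from the data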;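 further: p53-null SaOS-2 cells with luciferase driven by a doxycycline-inducible promoter; compound on cells about two nights before reading with doxycycline added after day one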
* = called active by the depositor. Hits are enriched below; roughly 4.1% of the tested compounds scored in any of these assays.

CC(C)Cc1ccc(C(=O)NCCOc2ccccc2)o1 was read as Jurkat NFkB inh -123.9, Gli-Sufu antag -55.0, 697 NFkB inh -147.0, aSyn UTR inh 16.6, KLF5 inh -56.9 and Mdm2 MdmX PPI -54.1.
For CC(C)OC(=O)CSc1nc(Cc2cccs2)nc2ccccc12 the results were Jurkat NFkB inh 4.3, Gli-Sufu antag -4.2, 697 NFkB inh 2.9, aSyn UTR inh 3.9, KLF5 inh -2.4 and Mdm2 MdmX PPI -0.7.
For CCn1ncc(C2=NOC(C(=O)Nc3ccc(C)cc3)C2)c1C (stereo not given) the results were Jurkat NFkB inh -1.5, Gli-Sufu antag 5.8, 697 NFkB inh -41.1, aSyn UTR inh -11.7, KLF5 inh 11.2 and Mdm2 MdmX PPI 19.7.
`COC(=O)c1ccc(NC(=O)Cn2c(-c3nonc3N)nc3ccccc32)cc1` gave Jurkat NFkB inh 6.8, Gli-Sufu antag -8.3, 697 NFkB inh 18.3, aSyn UTR inh 1.5, KLF5 inh -22.3 and Mdm2 MdmX PPI 23.5.
`Cc1nnnn1/C(=C\c1ccccc1)C(=O)OCC(=O)Nc1ccc(Cl)cc1F` gave Jurkat NFkB inh 6.1, Gli-Sufu antag 4.1, 697 NFkB inh 8.1, aSyn UTR inh -70.5, Mdm2 MdmX PPI 67.5*, Mdm2-MdmX conf 60.8* and FLuc counter 60.9*.
`COc1ccc2cc3c(N)nn(C(=O)Cc4ccc(Cl)cc4)c3nc2c1` gave Jurkat NFkB inh 26.5, Gli-Sufu antag -8.3, 697 NFkB inh -22.8, aSyn UTR inh 6.3, KLF5 inh 1.9, Mdm2 MdmX PPI 73.3*, Mdm2-MdmX conf 59.5* and FLuc counter 47.8*.
COc1cc(C(C)=O)ccc1OCC(=O)OCCCOC(=O)COc1ccc(C(C)=O)cc1OC was read as Jurkat NFkB inh 2.0, Gli-Sufu antag 4.2, 697 NFkB inh 25.1, aSyn UTR inh 11.9, KLF5 inh -35.1 and Mdm2 MdmX PPI -33.2.
`CN(CC(=O)Nc1ccc(OC(F)(F)F)cc1)C(=O)/C=C/c1cc2c(cc1[N+](=O)[O-])OCO2` gave Jurkat NFkB inh -4.3, Gli-Sufu antag -1.9, 697 NFkB inh 18.1 and Mdm2 MdmX PPI -4.1.
For Cc1ccc(Cn2c(C(CO)Nc3nc(-c4ccc(Cl)c([N+](=O)[O-])c4)cs3)nc3ccccc32)cc1 (stereo not given) the results were Jurkat NFkB inh -0.9, Gli-Sufu antag -0.2, 697 NFkB inh 9.2, aSyn UTR inh -43.5, Mdm2 MdmX PPI 64.5* and Mdm2-MdmX conf 15.6.
For NC1=NC(=O)/C(=C\c2ccsc2)S1 the results were Jurkat NFkB inh -4.1, Gli-Sufu antag -5.2, 697 NFkB inh 10.9, aSyn UTR inh -26.4, KLF5 inh -13.7 and Mdm2 MdmX PPI 23.3.
`CCOC(=O)c1sc(NC(=O)C2CC(=O)N(c3ccc(C)cc3)C2)nc1C` (stereo not given) gave Jurkat NFkB inh 1.3, Gli-Sufu antag -1.6, 697 NFkB inh -0.2, aSyn UTR inh 16.2, KLF5 inh -3.9 and Mdm2 MdmX PPI 13.5.
Screening CS(=O)(=O)c1cnc(-c2ccccc2)nc1-c1ccccc1Cl returned Jurkat NFkB inh -26.6, Gli-Sufu antag -4.7, 697 NFkB inh 3.5, aSyn UTR inh -3.6, KLF5 inh -14.0 and Mdm2 MdmX PPI 23.0.
Screening CC(=O)c1c(C)[nH]c(C(=O)Nc2ccc(C)cn2)c1C returned Jurkat NFkB inh -7.1, Gli-Sufu antag 23.3, 697 NFkB inh -99.6, aSyn UTR inh 84.9*, KLF5 inh -63.9, Mdm2 MdmX PPI 52.5*, Mdm2-MdmX conf 47.6* and FLuc counter 73.6*.
Screening Cc1cc(NC(=O)CCC(=O)N(c2ccccc2)C(C(=O)NC(C)(C)C)c2ccccc2Cl)no1 (stereo not given) returned Jurkat NFkB inh 4.7, Gli-Sufu antag 14.6, 697 NFkB inh 3.5, aSyn UTR inh 5.9, KLF5 inh -31.1 and Mdm2 MdmX PPI 10.0.
CCOC(=O)C1C(=O)NC(C(=O)OCC)(C(=O)OCC)C1C(C)CC (stereo not given) was read as Gli-Sufu antag 4.2.
Screening Cc1ccc(-n2nc(C)c3c(C)c(CCC(=O)Nc4ccc(CN5CCCC5)cc4)c(C)nc32)cc1 returned Jurkat NFkB inh -13.6, Gli-Sufu antag 8.7, 697 NFkB inh -6.0, aSyn UTR inh 103.6*, KLF5 inh -33.9, Mdm2 MdmX PPI 88.9*, Mdm2-MdmX conf 49.9* and FLuc counter 25.5.
`COc1ccc(Nc2nc(N)nc(CCl)n2)cc1` gave Jurkat NFkB inh 4.0, Gli-Sufu antag 5.9, 697 NFkB inh -7.0, aSyn UTR inh -38.4, KLF5 inh -23.9, Mdm2 MdmX PPI 87.0*, Mdm2-MdmX conf 87.0* and FLuc counter 52.1*.
`Cc1ccc(-c2nn(-c3ccccc3)cc2/C=N/NC(=O)c2ccc(Br)o2)cc1` gave Jurkat NFkB inh -60.0, Gli-Sufu antag 2.0, 697 NFkB inh -73.2, aSyn UTR inh -11.5, KLF5 inh -42.9, Mdm2 MdmX PPI 83.1* and Mdm2-MdmX conf 14.1.
`COC(=O)c1cc(=O)n(CCc2ccc(OC)cc2)c(=Nc2ccc(F)c(Cl)c2)s1` gave Jurkat NFkB inh 12.4, Gli-Sufu antag 11.4, 697 NFkB inh 16.6, aSyn UTR inh -28.1, KLF5 inh -18.9, Mdm2 MdmX PPI 71.5* and Mdm2-MdmX conf -3.3.
For COc1ccc([C@@H]2[C@@H]3C(=O)N(C(C)(C)C)C(=O)[C@@H]3[C@]3(Cc4ccccc4)C(=O)N(c4ccc(Br)cc4)C(=O)N23)cc1 the results were Jurkat NFkB inh 8.6, Gli-Sufu antag -13.0, 697 NFkB inh -24.2, aSyn UTR inh -21.1, KLF5 inh -12.2, Mdm2 MdmX PPI 62.9*, Mdm2-MdmX conf 71.3* and FLuc counter 35.6.
For CN(c1cccc(Cl)c1)S(=O)(=O)c1cccc(C(=O)Nc2nc3ccccc3[nH]2)c1 the results were Jurkat NFkB inh 8.6, Gli-Sufu antag 17.4, 697 NFkB inh -29.8, aSyn UTR inh -26.2, KLF5 inh -18.7, Mdm2 MdmX PPI 81.2*, Mdm2-MdmX conf 36.5 and FLuc counter 58.1*.
For O=C(C1CCN(S(=O)(=O)c2cccc3cccnc23)CC1)N1CCN(c2ccc(Cl)cc2)CC1 the results were Jurkat NFkB inh 16.2, Gli-Sufu antag 26.7, 697 NFkB inh 0.1, aSyn UTR inh 2.1, KLF5 inh -10.1 and Mdm2 MdmX PPI 19.6.
For Cc1c(-c2ccccc2)nc2ccccc2c1C(=O)Nc1ccncc1 the results were Jurkat NFkB inh 4.3, Gli-Sufu antag 2.2, 697 NFkB inh 0.5, aSyn UTR inh -33.6, KLF5 inh -21.5 and Mdm2 MdmX PPI 26.9.

Screens (PubChem)
